Hits are enriched below; roughly 12% of the tested compounds scored in any of these assays.
Sfp PPTase inh: qHTS Assay for Inhibitors of Bacillus subtilis Sfp phosphopantetheinyl transferase (PPTase). actives 3.5% (n = 310,000). 4'-phosphopantetheinyl transferase ffp (Bacillus subtilis), Q9F4F7. Potency, µM, for the others: largest response in the series, negative = inhibition, hits mostly inhibitors. AID 1490, 2009. Biochemical Sfp PPTase activity, qHTS;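 note: the enzyme is Sfp with the accession as filed and its product quenches rhodamine fluorescence; 0% = enzyme reaction without inhibitor and -100% = no enzyme wells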
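Reaction rates are the 30-min fluorescence difference (ex 525, em 598 nm) in wells containing 15 nM Sfp, 5 uM rhodamine-CoA and 12.5 uM BHQ-2-YbbR at pH 7.6 with 10 mM MgCl2.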
RORg inh: qHTS for inhibitors of ROR gamma transcriptional activity; Nuclear receptor ROR-gamma (Mus musculus), P51450; Drosophila S2 Gal4-RORgamma UAS-luciferase reporter, 20 h; Potency, µM (highest dose often 53.6 µM), inactives show top-dose activity change, negative = inhibition, hits mostly inhibitors; actives 5.4% (n = 310,000); note: nearly all actives have a fitted effect of over 60% in size
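In this cell-based reporter format, copper sulfate (700 uM final) drives Gal4–ROR gamma fusion expression from a metallothionein promoter in Drosophila Schneider cells; compounds preincubated 1 hr, reporter read after 20 hr at ambient temperature.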
Gal4-VP16 FLuc: VP16 counterscreen qHTS for inhibitors of ROR gamma transcriptional activity. Drosophila S2 Gal4-VP16 UAS-luciferase, luminescence, 20 h. Potency, µM (highest dose often 53.6 µM), inactives show at the highest dose activity, negative = inhibition, most hits filed as inhibitors. actives 3.5% (n = 310,000). AID 2546, 2010;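 note: Gal4-VP16 expression switched on by copper sulfate through the metallothionein promoter; nearly all actives have a fitted effect of over 50% in size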
PLK1 PBD inh: qHTS for Inhibitors of PLK1-PDB (polo-like kinase 1 - polo-box domain): Primary Screen. Plk1 PBD binding of FITC phosphopeptide, fluorescence polarization. actives 2.8% (n = 360,000). Potency, µM, inactives show max response, negative = inhibition, most hits filed as inhibitors. AID 720504, 2013. Serine/threonine-protein kinase PLK1 (Homo sapiens), P53350; note: series mostly up to about 57 µM; nearly all actives have a fitted effect of over 65% in size
Target sequence (P53350 whole entry, looked up, the tested form may be a part): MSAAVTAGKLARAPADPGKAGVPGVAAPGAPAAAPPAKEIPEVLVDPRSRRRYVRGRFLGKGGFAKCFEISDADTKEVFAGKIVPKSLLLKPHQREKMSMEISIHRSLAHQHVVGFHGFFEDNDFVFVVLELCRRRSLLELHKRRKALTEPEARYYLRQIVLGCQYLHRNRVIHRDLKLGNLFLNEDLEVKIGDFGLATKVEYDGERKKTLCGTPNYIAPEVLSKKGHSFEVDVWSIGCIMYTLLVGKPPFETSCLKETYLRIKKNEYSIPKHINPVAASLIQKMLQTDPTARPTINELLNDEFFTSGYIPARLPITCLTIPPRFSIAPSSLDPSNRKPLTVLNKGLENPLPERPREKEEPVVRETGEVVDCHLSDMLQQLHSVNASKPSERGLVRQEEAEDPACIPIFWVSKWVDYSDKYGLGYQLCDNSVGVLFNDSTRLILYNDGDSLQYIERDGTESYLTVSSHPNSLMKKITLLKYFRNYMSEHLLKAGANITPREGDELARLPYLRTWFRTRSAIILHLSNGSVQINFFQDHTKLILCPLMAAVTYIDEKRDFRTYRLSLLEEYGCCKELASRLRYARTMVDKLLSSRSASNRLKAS
ALDH1A1 block: qHTS Assay for Inhibitors of Aldehyde Dehydrogenase 1 (ALDH1A1); Aldehyde dehydrogenase 1A1 (Homo sapiens), P00352; Purified ALDH1A1, NADH fluorescence, propionaldehyde substrate; Potency, µM (titrated, usually from 75.3 µM), for the others: at the highest dose activity, negative = inhibition, hits mostly inhibitors; actives 7.3% (n = 220,000); AID 1030, 2008; active = well fitted inhibition curve with a large enough effect, not every such curve was filed as active; inconclusive = small, poorly fitted or top-dose-only effect, or another doubt; inactive = no such curve, though single readings can be large or run the other way;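 note: plate controls were no enzyme wells and a reference inhibitor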
The depositor's hits bear a star; ? = inconclusive; / = not tested or not shown; [ ] = another dose, or the depositor's remark. Unless noted, calls come from the whole dose curve; as a rule, active = well fitted curve in the direction sought with a large enough effect; inconclusive = small, poorly fitted or top-dose-only effect, or another doubt; inactive = no such curve, though single readings can be large; an effect the other way counts as inactive or inconclusive. Unless noted, % is set by controls: 0 for no effect and ±100 for the full control effect; potency is the fitted concentration of half-maximal effect.

SMILES | Sfp PPTase inh | RORg inh | Gal4-VP16 FLuc | PLK1 PBD inh | ALDH1A1 block
Cc1cccc(-c2nnnn2-c2cccc(C)c2)c1 | -15% | ? | ? | -10% | 4.5µM*
Cc1c(O)cnc2nn(-c3ccccc3)c(=N)n12 | / | / | / | -1% | /
CCS(=O)(=O)c1ccc(O)c(NC(=O)c2cc(OC)c(OC)c(OC)c2)c1 | -8% | -10% | 0% | -4% | 16µM*
O=C(NC(=S)NCC1COc2ccccc2O1)c1ccccc1 (stereo not given) | -7% | -24% | 3% | -3% | ?
COc1cccc(/C=N/NC(=O)CC(C)O)c1OC/C=C/c1ccccc1 (stereo not given) | 9% | 11µM* | 16µM* | -1% | /
CCN1CCN(c2nc(-c3ccccn3)nc3ccccc23)CC1 | ? | 2% | -7% | -8% | -1%
CC1(C)C(=O)C2C[C@]3(O)C4=CC(=O)OC(c5ccoc5)[C@]4(C)CCC3[C@](C)(C2=O)C1CC(=O)O (stereo not given in full) | 14% | 19% | 1% | / | 8%
Cc1cccc(NC(=S)N(CCCN2CCOCC2)Cc2cn(C)c3ccccc23)c1 | -1% | 11µM* | -22% | 5% | ?
CCOC(=O)c1ccc(NC(=O)c2ccc3c(c2)C(=O)N(Cc2cccnc2)C3=O)cc1 | -1% | -52% | 11µM* | -3% | /
O=C(NCC1CCCO1)c1ccc2c(c1)N(Cc1ccccc1)C(=O)CS2 (stereo not given) | 3% | 2% | 6% | 30µM* | /
CCOC(=O)C1=CCN(S(=O)(=O)c2ccccc2C)C1c1ccc(C)cc1 (stereo not given) | / | / | / | 3% | /
COc1ccccc1C(=O)NNC(=O)c1cccc(F)c1 | 1% | 10µM* | 10µM* | -12% | 7%
CC(=O)c1ccc(-c2cccc(-c3nc4ccccn4c3NC3CCCCC3)c2)cc1 | / | / | / | -4% | /
Cn1cnnc1SCc1ccc(C(=O)N=Nc2c(O)n(Cc3ccc(Cl)cc3)c3ccccc23)cc1 | ? | ? | ? | -16% | ?
Cc1cc2c(=O)n(Cc3ccco3)c(SCC(=O)N3CCCc4ccccc43)nc2s1 | -17% | 26% | -2% | -6% | 11µM*
CN(C)S(=O)(=O)c1cccc(C(=O)N(Cc2ccc(F)cc2)Cc2ccco2)c1 | -23% | 42% | 5% | -10% | 25µM*
CC(C)[C@H](NC(=O)OC(C)(C)C)[C@@H](O)CC(=O)C(C)(C)C | 3% | 16%[10 µM] | -5%[10 µM] | / | 7%[13.5 µM]
CN(C)CCCN(C(=O)c1cc(-c2cccs2)nc2ccccc12)c1nc2ccc(F)cc2s1 | 50µM* | ? | ? | 0% | /
O=C(CCCSc1ccccc1)Nc1nc(-c2ccccn2)cs1 | -17% | 10µM* | ? | 21µM* | ?
COc1cc2cc3c4c(cc(OC)c(OC)c4c2cc1OC)CCN3C | 71µM* | 2.8µM* | -6% | / | ?
C=CCn1c(SCC(=O)Nc2sccc2C(N)=O)nc2sc(C)c(C)c2c1=O | -5% | 10% | 22% | -5% | ?
CN(c1ccccc1)S(=O)(=O)c1ccc(C(=O)N2CCN(c3ccccc3)CC2)cc1 | / | / | / | -9% | /
O=C(Nc1ccc(O)c(C(=O)O)c1)c1ccc2c(c1)C(=O)N(CC1CCCO1)C2=O (stereo not given) | -9% | ? | ? | -20% | 10µM*
COc1ccc(CC(=O)NCCC2=CCCCC2)cc1 | 14% | 3% | -12% | -13% | 24µM*
CC(C)CN1CCCC2(CCN(C(=O)c3cnccn3)CC2)C1 | 23% | -17% | -10% | / | ?
Cc1cccc(OCCc2c(C)[nH]c(=S)[nH]c2=O)c1 | -2% | -31% | 1% | ? | 18µM*
